PubChem BioAssay (NCI)
This is part of a sample that, as a whole, favours compounds with a hit. Of some 79,000 tested, about 15% had one in any assay. The source made the active and inactive calls. Cut-off read from the data, not from the text of the source: active = growth inhibition above about 70%; inactive = the rest.

Tests used:
[1] = NCI Yeast Anticancer Drug Screen. Data for the wt1 strain (AID 149);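 note: 0% = growth of vehicle-treated wt1 cultures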; details: S. cerevisiae wt1 strain (SPY 50644) growth inhibition, active compounds read high
Outline: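 Measured: growth of wt1 yeast under compound versus vehicle treatment, reported as inhibition.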

[2] = NCI Yeast Anticancer Drug Screen. Data for the rad50EPP+ strain (AID 151);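 note: 0% = growth of vehicle-treated control cultures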; details: S. cerevisiae rad50 mutant strain, active compounds read high
Outline: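 Genetically defined yeast (rad50EPP+, DNA damage repair alteration) is grown with compound, and inhibition of growth is expressed relative to vehicle-treated controls.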

[3] = NCI Yeast Anticancer Drug Screen. Data for the mgt1 strain (AID 153); details: S. cerevisiae mgt1 mutant growth inhibition, active compounds read high
Outline: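 In the mgt1 strain, test compounds were added and growth inhibition was determined relative to vehicle-treated controls.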

[4] = NCI Yeast Anticancer Drug Screen. Data for the rad50 strain (AID 155);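 note: 0% = growth of vehicle-only cultures of the same strain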; details: S. cerevisiae rad50 strain growth inhibition, active compounds read high
Outline: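 Growth of the mutant yeast was measured after compound exposure and referenced to vehicle-treated cultures.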

[5] = NCI Yeast Anticancer Drug Screen. Data for the mec2-1 strain (AID 157); details: S. cerevisiae mec2-1 strain, active compounds read high
Outline: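 Each compound was tested on mec2-1 yeast, a strain altered in DNA damage repair or cell cycle control. Growth inhibition is reported relative to vehicle.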

[6] = NCI Yeast Anticancer Drug Screen. Data for the rad14 strain (AID 159);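 note: 0% = growth of vehicle-treated control cultures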; details: S. cerevisiae rad14 strain growth inhibition, active compounds read high
Outline: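 Here, inhibition of yeast growth was measured after compound exposure, using a strain with a genetic defect in DNA damage repair and vehicle-treated cultures as the reference.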

[7] = NCI Yeast Anticancer Drug Screen. Data for the sgs1 mgt1 strain (AID 161);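 note: 0% = growth of cultures given vehicle only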; details: S. cerevisiae sgs1 mgt1 strain, active compounds read high
Outline: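 Mutant yeast exposed to compound; growth scored against vehicle-only wells.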

[8] = NCI Yeast Anticancer Drug Screen. Data for the CLN2oe strain (AID 163);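 note: 0% = growth of vehicle-only control cultures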; details: S. cerevisiae CLN2oe strain, active compounds read high
Outline: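 First, the altered yeast strain was treated with each compound; second, its growth was measured; finally, inhibition was derived by comparison with vehicle controls.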

[9] = NCI Yeast Anticancer Drug Screen. Data for the cln2 rad14 strain (AID 165);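 note: 0% = growth equal to vehicle treated cultures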; details: S. cerevisiae cln2 rad14 strain, active compounds read high
Outline: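 Test compounds were added to cln2 rad14 yeast cultures; inhibition of growth was then determined by comparison with vehicle treatment.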

[10] = NCI Yeast Anticancer Drug Screen. Data for the bub3 strain (AID 167); details: S. cerevisiae bub3 mutant strain, active compounds read high
Outline: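 Whole-cell yeast assay. The mutant strain was incubated with compounds, and growth inhibition was determined by comparison with vehicle-treated cells.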

[11] = NCI Yeast Anticancer Drug Screen. Data for the wt2 strain (AID 169);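 note: 0% = growth of vehicle-treated yeast cultures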; details: S. cerevisiae wt2 strain growth inhibition, active compounds read high
Outline: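 The panel's yeast strains carry defined changes in DNA repair or cell cycle genes. Each strain is grown with compound, and growth loss is scored relative to vehicle.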

[12] = NCI Yeast Anticancer Drug Screen. Data for the mlh1 strain (AID 171);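 note: 0% = growth of vehicle-treated control cultures of the same strain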; details: S. cerevisiae mlh1 strain growth inhibition, active compounds read high
Outline: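 Inhibition values reflect reduced yeast growth in the presence of compound, referenced to vehicle controls, using a strain chosen for its alteration in DNA repair or cell cycle control.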

[13] = NCI Yeast Anticancer Drug Screen. Data for the sgs1 strain (AID 173);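 note: 0% = growth of vehicle-only control cultures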; details: S. cerevisiae sgs1 mutant, active compounds read high
Outline: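 Vehicle-treated cultures served as reference for growth inhibition of a yeast strain altered in DNA damage repair or cell cycle control after compound exposure.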

[14] = NCI Yeast Anticancer Drug Screen. Data for the mlh1 rad18 strain (AID 175); details: S. cerevisiae mlh1 rad18 strain growth inhibition, active compounds read high
Outline: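 Inhibition values reflect reduced growth of mutant yeast versus vehicle-treated controls following compound exposure; the mutations affect DNA damage repair.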

[15] = NCI Yeast Anticancer Drug Screen. Data for the rad18 strain (AID 177); details: S. cerevisiae rad18 mutant growth inhibition, active compounds read high
Outline: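 Steps: expose repair-mutant yeast to compound; measure growth; express as inhibition relative to vehicle control.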

[16] = at 5.0 µM (retest, dose inferred, filed as 0.5)
[17] = at 50.0 µM (retest, dose inferred, filed as 5.0)

Measured: growth inhibition

CCN(CC)CCC(=O)c1ccc(Oc2ccc(F)cc2)cc1
inactive: [1]; at 1.2 µM -11% | [1]; at 3.7 µM 23% | [1]; at 11.0 µM 21% | [1]; at 33.0 µM -5% | [2]; at 1.2 µM -9% | [2]; at 3.7 µM -30% | [2]; at 11.0 µM 9% | [2]; at 33.0 µM 36% | [3]; at 1.2 µM 49% | [3]; at 3.7 µM 59% | [4]; at 1.2 µM -5% | [4]; at 3.7 µM -21% | [4]; [16] 46% | [4]; at 11.0 µM -17% | [4]; at 33.0 µM 2% | [4]; at 50.0 µM 57% | [5]; at 1.2 µM 17% | [5]; at 3.7 µM 35% | [5]; [16] 41% | [5]; at 11.0 µM 42% | [5]; at 33.0 µM 52% | [5]; at 50.0 µM 44.5% | [6]; at 1.2 µM 5% | [6]; at 3.7 µM 39% | [6]; at 11.0 µM 51% | [7]; [16] 62% | [7]; [17] 66% | [8]; at 1.2 µM 10% | [8]; at 3.7 µM 17% | [8]; at 11.0 µM 35% | [8]; at 33.0 µM 54% | [8]; at 100.0 µM 68% | [9]; [16] 21% | [9]; [17] 3% | [9]; at 50.0 µM 32.9% | [10]; at 1.2 µM 35% | [10]; at 3.7 µM 46% | [10]; [16] 55% | [10]; at 11.0 µM 58% | [10]; [17] 47% | [10]; at 50.0 µM 69.6% | [11]; at 1.2 µM 17% | [11]; at 3.7 µM 21% | [11]; at 11.0 µM 41% | [12]; at 1.2 µM 34% | [12]; at 3.7 µM 37% | [12]; at 11.0 µM 58% | [13]; at 1.2 µM -12% | [13]; at 3.7 µM -2% | [13]; at 11.0 µM 11% | [13]; at 33.0 µM 59% | [14]; [16] 65% | [14]; at 50.0 µM 47.5% | [15]; at 1.2 µM 4% | [15]; at 3.7 µM 26% | [15]; at 11.0 µM 27% | [15]; at 33.0 µM 52%
active: [1]; at 100.0 µM 80% | [2]; at 100.0 µM 93% | [3]; at 11.0 µM 76% | [3]; at 33.0 µM 92% | [3]; at 100.0 µM 94% | [4]; [17] 82% | [4]; at 100.0 µM 87% | [5]; [17] 87% | [5]; at 100.0 µM 95% | [6]; at 33.0 µM 79% | [6]; at 100.0 µM 81% | [7]; at 50.0 µM 76.5% | [10]; at 33.0 µM 83% | [10]; at 100.0 µM 97% | [11]; at 33.0 µM 71% | [11]; at 100.0 µM 80% | [12]; at 33.0 µM 73% | [12]; at 100.0 µM 83% | [13]; at 100.0 µM 96% | [14]; [17] 93% | [15]; at 100.0 µM 96%
